From the supplement of paper PMC11732987, “Enantioselective OTUD7B fragment discovery through chemoproteomics screening and high-throughput optimisation” (Communications Chemistry, 2025)

Experiments:
Test in all cases: log2 ratio of Biotin-Ahx-Ub-VS probe labelling (fragment/DMSO); higher = less target engagement (more negative = stronger competition), active = hit call of the paper (q ≤ 0.05, log2 ratio ≤ -1)
Settings in all cases: compound concentration: 200 uM; treatment time: 3 h
USP34 = USP34 (UniProt Q70CQ2)
In short: (§1)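 Each value is an average log2 ratio of fragment to vehicle, tested by unpaired t-test. The underlying Spectronaut label-free quantities were global-median-normalised, and only proteins with ≥2 unique peptides were included. Triplicate HEK293T lysate samples (495 µg) were exposed to fragment at 200 µM or vehicle for 3 h, then to Biotin-Ahx-Ub-VS at 0.5 µM final for 1 h, before NeutrAvidin enrichment of labelled DUBs, LysC and trypsin digestion, and diaPASEF LC-MS/MS.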

USP36 = target: T1, USP36 (UniProt Q9P275)
T1 sequence (whole entry): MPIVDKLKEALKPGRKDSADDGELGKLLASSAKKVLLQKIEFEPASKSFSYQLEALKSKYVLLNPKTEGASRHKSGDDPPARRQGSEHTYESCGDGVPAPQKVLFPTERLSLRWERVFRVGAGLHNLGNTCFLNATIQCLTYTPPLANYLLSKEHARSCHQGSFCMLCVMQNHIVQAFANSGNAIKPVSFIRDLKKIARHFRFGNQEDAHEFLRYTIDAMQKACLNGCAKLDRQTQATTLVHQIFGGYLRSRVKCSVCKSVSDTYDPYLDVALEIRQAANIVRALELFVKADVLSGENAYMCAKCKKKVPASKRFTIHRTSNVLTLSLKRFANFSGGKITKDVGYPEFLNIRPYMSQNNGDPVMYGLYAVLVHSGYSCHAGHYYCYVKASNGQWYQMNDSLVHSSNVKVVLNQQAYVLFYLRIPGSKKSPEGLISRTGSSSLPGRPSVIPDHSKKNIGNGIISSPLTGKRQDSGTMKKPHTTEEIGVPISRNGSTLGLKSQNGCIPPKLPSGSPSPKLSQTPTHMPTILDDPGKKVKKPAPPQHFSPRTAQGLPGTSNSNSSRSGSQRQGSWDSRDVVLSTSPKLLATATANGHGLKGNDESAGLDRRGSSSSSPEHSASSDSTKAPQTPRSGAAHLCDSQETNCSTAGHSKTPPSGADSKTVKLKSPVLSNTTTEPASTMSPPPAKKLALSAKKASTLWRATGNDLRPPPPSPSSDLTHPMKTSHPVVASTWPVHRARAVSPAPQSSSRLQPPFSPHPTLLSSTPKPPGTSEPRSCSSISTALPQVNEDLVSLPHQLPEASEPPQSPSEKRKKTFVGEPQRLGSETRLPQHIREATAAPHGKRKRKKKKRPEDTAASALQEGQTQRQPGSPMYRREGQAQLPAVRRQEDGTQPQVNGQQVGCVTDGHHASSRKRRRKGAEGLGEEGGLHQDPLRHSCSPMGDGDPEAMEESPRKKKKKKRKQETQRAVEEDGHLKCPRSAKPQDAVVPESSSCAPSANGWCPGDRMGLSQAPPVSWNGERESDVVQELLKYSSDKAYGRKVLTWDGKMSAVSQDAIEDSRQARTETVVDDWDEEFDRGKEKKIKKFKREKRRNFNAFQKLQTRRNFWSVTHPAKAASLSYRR
In short: as §1

USP38 = target: T2, USP38 (UniProt Q8NB14)
T2 sequence (whole entry): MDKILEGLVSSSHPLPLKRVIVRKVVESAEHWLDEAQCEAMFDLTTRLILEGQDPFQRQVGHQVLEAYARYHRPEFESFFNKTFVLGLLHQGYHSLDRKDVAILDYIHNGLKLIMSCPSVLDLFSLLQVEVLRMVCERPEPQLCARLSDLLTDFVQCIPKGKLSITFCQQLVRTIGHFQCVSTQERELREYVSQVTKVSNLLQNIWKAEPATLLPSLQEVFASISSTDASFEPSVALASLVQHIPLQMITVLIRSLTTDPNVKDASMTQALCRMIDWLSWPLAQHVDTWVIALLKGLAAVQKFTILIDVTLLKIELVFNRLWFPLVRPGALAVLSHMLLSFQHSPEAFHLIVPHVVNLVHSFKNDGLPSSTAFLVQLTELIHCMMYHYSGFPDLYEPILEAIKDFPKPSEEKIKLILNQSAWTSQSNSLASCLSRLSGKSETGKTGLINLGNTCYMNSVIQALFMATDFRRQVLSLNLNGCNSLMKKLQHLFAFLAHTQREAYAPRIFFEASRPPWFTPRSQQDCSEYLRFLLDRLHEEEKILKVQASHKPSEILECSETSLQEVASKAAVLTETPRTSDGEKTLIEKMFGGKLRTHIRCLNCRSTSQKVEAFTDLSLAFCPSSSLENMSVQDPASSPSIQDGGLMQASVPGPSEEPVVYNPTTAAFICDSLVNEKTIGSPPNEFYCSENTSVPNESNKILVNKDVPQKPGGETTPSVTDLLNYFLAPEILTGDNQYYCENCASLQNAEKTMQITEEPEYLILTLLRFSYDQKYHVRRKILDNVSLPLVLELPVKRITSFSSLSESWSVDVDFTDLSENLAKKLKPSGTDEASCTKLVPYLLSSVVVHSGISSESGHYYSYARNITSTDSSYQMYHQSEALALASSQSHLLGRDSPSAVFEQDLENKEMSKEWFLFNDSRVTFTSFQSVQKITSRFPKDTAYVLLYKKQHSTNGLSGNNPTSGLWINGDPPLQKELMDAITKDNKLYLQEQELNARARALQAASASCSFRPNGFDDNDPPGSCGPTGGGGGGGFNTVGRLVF
In short: as §1

USP39 = target: T3, USP39 (UniProt Q53GS9)
T3 sequence (whole entry): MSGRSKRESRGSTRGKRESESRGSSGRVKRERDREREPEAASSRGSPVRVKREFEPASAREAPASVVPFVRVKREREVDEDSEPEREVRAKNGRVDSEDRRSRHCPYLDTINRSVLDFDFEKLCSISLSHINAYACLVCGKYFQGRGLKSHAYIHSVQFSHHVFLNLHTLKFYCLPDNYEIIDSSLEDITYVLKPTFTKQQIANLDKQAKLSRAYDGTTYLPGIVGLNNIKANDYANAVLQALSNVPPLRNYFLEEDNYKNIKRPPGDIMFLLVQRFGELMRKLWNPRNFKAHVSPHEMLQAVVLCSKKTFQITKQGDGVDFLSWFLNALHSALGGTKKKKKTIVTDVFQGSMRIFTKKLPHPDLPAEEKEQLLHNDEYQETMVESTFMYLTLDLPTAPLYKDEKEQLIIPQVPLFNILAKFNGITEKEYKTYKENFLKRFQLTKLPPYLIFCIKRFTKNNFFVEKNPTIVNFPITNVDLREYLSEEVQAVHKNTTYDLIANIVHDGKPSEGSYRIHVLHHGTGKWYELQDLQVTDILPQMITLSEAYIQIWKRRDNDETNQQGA
In short: as §1

USP4 = target: T4, USP4 (UniProt Q13107)
T4 sequence (whole entry): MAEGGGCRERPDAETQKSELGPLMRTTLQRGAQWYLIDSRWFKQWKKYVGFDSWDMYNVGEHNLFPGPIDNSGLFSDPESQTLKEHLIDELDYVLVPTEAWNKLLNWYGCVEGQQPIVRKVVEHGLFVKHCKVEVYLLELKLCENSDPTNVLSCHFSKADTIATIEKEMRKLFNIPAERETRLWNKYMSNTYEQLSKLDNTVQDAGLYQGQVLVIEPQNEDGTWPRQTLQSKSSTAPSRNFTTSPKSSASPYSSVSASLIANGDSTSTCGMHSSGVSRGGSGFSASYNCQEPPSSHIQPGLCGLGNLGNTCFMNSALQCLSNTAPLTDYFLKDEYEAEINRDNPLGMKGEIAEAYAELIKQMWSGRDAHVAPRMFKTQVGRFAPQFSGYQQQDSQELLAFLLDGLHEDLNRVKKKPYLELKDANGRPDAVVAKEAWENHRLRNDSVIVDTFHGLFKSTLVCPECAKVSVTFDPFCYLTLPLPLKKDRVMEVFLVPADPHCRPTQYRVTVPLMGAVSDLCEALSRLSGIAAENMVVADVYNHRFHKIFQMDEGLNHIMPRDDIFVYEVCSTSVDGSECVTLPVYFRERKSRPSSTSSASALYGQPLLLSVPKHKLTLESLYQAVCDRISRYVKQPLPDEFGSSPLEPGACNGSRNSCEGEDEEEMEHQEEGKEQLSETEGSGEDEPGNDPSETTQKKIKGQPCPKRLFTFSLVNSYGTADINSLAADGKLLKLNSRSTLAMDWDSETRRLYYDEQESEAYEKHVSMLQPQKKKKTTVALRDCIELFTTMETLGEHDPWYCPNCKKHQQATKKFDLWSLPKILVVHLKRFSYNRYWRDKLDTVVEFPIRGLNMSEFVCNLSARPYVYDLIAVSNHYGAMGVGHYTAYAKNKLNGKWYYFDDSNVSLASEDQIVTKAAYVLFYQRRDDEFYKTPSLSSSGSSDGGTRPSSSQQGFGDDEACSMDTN
In short: as §1

Measured: log2 ratio of Biotin-Ahx-Ub-VS probe labelling

Chain of USP34 (Q70CQ2 whole entry, the tested form may be a part): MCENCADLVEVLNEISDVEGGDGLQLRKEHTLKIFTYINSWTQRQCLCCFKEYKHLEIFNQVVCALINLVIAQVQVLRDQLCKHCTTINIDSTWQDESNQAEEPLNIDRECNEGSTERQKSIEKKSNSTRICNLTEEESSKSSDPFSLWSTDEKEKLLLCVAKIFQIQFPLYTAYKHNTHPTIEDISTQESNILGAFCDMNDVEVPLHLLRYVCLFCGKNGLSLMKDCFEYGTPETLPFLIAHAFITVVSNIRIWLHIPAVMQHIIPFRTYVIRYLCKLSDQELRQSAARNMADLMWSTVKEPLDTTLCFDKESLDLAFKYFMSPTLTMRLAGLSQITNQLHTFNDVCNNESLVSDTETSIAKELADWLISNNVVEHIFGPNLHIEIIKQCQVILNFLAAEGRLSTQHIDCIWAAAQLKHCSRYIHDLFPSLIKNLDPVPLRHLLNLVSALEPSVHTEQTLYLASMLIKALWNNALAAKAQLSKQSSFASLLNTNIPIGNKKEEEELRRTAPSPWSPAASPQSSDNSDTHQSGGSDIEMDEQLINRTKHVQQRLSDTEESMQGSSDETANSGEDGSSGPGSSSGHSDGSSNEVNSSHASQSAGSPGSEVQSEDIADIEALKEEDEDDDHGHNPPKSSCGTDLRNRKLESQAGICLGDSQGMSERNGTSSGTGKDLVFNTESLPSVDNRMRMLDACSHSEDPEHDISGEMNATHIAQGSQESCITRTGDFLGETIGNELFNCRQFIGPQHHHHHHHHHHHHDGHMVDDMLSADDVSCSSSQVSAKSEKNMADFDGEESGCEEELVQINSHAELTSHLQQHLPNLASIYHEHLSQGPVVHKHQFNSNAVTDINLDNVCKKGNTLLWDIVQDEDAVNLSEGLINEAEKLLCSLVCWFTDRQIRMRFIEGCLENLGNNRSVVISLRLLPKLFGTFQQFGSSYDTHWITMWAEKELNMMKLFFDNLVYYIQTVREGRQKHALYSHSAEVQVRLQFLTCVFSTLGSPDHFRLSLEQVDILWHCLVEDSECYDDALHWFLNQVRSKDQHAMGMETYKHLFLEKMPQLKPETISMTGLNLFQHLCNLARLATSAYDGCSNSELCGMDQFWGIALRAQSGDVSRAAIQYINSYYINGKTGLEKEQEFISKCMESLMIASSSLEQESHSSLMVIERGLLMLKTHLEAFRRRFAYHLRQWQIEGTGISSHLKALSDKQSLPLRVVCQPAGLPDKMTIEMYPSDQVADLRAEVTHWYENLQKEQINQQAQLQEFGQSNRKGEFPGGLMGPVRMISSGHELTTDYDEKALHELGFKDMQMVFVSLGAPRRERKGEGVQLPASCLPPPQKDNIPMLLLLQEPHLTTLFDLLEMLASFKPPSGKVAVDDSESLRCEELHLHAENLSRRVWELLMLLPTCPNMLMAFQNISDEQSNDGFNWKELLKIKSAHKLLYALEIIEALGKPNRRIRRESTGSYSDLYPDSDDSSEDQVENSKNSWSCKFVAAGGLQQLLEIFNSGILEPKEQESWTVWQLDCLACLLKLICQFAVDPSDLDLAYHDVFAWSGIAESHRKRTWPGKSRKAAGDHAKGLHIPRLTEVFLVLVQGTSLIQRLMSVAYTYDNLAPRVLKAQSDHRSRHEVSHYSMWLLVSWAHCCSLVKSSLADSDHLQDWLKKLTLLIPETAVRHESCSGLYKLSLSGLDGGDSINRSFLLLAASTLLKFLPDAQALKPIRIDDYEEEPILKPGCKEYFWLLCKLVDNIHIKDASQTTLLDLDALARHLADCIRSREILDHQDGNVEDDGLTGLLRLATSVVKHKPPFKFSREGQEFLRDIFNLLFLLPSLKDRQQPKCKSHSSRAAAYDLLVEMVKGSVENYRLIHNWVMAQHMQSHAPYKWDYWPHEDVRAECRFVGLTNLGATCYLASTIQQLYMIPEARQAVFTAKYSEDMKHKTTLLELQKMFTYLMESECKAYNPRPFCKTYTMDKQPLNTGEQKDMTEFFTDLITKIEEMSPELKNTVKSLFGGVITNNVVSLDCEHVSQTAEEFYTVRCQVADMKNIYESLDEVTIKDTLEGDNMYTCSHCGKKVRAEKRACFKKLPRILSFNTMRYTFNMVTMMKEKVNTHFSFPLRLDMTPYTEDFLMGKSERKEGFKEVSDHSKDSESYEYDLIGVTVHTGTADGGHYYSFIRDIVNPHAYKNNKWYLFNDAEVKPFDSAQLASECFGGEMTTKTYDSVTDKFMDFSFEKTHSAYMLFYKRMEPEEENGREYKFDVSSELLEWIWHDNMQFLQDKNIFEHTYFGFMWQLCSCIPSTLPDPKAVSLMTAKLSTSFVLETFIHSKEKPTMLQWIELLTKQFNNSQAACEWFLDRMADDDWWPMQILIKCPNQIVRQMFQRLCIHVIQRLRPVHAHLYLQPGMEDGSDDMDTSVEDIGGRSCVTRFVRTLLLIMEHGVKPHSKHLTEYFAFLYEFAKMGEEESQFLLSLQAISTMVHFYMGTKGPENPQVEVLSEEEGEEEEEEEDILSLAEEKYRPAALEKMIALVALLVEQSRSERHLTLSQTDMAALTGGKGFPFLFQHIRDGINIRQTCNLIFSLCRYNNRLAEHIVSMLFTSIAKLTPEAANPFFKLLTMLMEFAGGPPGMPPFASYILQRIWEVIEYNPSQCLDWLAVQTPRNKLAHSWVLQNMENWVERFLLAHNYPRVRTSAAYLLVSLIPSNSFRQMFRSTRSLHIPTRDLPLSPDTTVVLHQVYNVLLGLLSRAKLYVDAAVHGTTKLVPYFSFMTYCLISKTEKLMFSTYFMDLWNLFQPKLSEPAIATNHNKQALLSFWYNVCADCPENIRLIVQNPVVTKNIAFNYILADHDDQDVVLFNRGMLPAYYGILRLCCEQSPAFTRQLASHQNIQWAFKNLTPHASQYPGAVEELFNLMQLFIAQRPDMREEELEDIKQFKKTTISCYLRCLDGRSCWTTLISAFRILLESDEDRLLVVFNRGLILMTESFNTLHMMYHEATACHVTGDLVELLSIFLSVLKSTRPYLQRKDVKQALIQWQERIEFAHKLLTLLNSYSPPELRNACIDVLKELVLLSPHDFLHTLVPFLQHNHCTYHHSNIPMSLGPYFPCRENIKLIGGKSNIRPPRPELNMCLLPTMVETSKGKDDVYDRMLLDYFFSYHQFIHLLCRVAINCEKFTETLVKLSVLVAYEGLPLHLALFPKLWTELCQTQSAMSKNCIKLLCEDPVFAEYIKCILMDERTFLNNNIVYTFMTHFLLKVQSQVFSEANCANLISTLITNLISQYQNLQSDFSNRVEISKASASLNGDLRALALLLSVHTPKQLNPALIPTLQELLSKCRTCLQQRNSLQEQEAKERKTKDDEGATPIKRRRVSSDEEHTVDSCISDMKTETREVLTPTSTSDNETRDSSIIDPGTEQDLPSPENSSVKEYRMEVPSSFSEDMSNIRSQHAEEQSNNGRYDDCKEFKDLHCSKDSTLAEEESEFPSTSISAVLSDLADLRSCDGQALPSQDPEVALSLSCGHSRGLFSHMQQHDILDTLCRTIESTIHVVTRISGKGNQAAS

O=C(CCl)N1CCOCC1C1CC1 (stereo not given)
inactive: USP34 0.0844 | USP36 -0.0397 | USP38 0.0391 | USP39 0.265 | USP4 -0.101
